S2 tox = Viability Counterscreen for Primary qHTS for Inhibitors of ATXN expression. AID 651635, 2014. 0.49% of 400,000 active. S2 cells (HEK-293 line with an ATXN2-luciferase reporter) viability, CellTiter-Fluor protease fluorescence, 24 h. Potency, µM (series often up to 56.7 µM), actives largely listed as cytotoxic; note: nearly all actives have a fitted effect of over 40% in size
ATXN2 expr inh = Primary qHTS for Inhibitors of ATXN expression; HEK-293 ATXN2-luciferase reporter, luminescence, 24 h; Potency, µM (doses to about 57 µM), for the others: at the highest dose activity change, negative = inhibition, most hits filed as inhibitors; 0.72% of 360,000 active; AID 1745845, 2022; note: % is set by controls: 0 for no effect and ±100 for the full control effect; nearly all actives have a fitted effect of over 55% in size
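qHTS (up to 57 uM final) was run with 24 h compound exposure of reporter cells at 37 °C. Each well was multiplexed: SteadyGlo luminescence measured ATXN2-luciferase expression after a fluorogenic Gly-Phe-AFC viability readout (25 uM final).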
HepG2 viability = qHTS for Inhibitors of TGF-b: Cytotox Counterscreen; Potency, µM (series often up to 46.1 µM), for inactives: at the highest dose activity change, negative = cytotoxicity, actives largely listed as cytotoxic; 0.76% of 410,000 active; HepG2 CAGA-GFP viability, ATP luminescence, 18 h
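CellTiter-Glo luminescence gave cytotoxicity after 18 hours at 37 degrees C. The cells were HepG2 CAGA-GFP in 1% FBS DMEM, stimulated with 500 pg/mL TGF-beta after compound addition. %Activity was normalised to no-cell wells (complete cell-killing) and DMSO (no toxicity), and curves were fitted and classified.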
TDP1 cell CPT = qHTS for Inhibitors of human tyrosyl-DNA phosphodiesterase 1 (TDP1): qHTS in cells in presence of CPT. chicken DT40 Tdp1-/-;hTDP1 cells + 20 nM CPT, ATP luminescence, 48 h. Potency, µM (top dose mostly 46.2 µM), without a hit: top-dose activity change, negative = growth inhibition, actives largely listed as inhibitors. 12% of 420,000 active. AID 686979, 2013; note: % is set by controls: 0 for no effect and ±100 for the full control effect; nearly all actives have a fitted effect of over 55% in size
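Cell growth measured by CellTiter-Glo luminescence after a minimum 48 h, 37 C compound exposure with 20 nM CPT in Tdp1-knockout DT40 cells stably expressing hTDP1, seeded 400/well; qHTS titration format.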
DT40 TDP1 no CPT = qHTS for Inhibitors of human tyrosyl-DNA phosphodiesterase 1 (TDP1): qHTS in cells in absence of CPT; DT40 Tdp1-/- hTDP1 cells, no CPT, ATP luminescence, 48 h; Potency, µM (highest dose often 46.2 µM), inactives show at the highest dose activity change, negative = growth inhibition, actives largely listed as inhibitors; 15% of 420,000 active; AID 686978, 2013; note: % is set by controls: 0 for no effect and ±100 for the full control effect; nearly all actives have a fitted effect of over 55% in size
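Stably hTDP1-transfected Tdp1-null chicken DT40 cells were treated with library compounds minus camptothecin and grown for at least 48 hr at 37 °C, after which cellular ATP was quantified by luminescence.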
TGFb inhibitor = qHTS for Inhibitors of TGF-b; HepG2 CAGA-GFP TGF-b/SMAD3 reporter, GFP fluorescence, 18 h; TGF-beta stimulated, 500 pg/mL final; Potency, µM (titrated, usually from 46.1 µM), without a hit: at the top dose activity, negative = inhibition, usual class: inhibitors; 1.2% of 410,000 active; AID 588855, 2011; note: % is set by controls: 0 for no effect and ±100 for the full control effect; nearly all actives have a fitted effect of over 65% in size
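Read-out: total well GFP (ex488/em500-530) summed from mean per-cell fluorescence. Cells: HEPG2 CAGA-GFP, 1% FBS DMEM, 18 h at 37 degrees C with 500 pg/mL final TGF-beta. Unstimulated wells served as the full-inhibition control; stimulated DMSO wells = 0%.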
* hit, by the source's call; [ ] = dose if it differs, or a comment. The list is not random: actives were taken first. Their share in the collection is about 17%. Calls come from the whole dose curve; as a rule, active = well fitted curve in the direction sought with a large enough effect; inconclusive = small, poorly fitted or top-dose-only effect, or another doubt; inactive = no such curve, though single readings can be large; an effect the other way counts as inactive or inconclusive. Potency is the fitted concentration of half-maximal effect.

C#CCN1C=C(C(=O)OCC)C(C)NS1(=O)=O (stereo not given) was read as S2 tox inactive, ATXN2 expr inh 9%, HepG2 viability 3%, TDP1 cell CPT 3%, DT40 TDP1 no CPT 6% and TGFb inhibitor 30%.
For c1ccc(-c2nc(NCc3cccnc3)c3ccccc3n2)cc1 the results were S2 tox inactive, ATXN2 expr inh -17%, HepG2 viability -33%, TDP1 cell CPT 1%, DT40 TDP1 no CPT -16% and TGFb inhibitor -6%.
Screening C/C(=N\N=C1\NC(=O)C(CC(=O)Nc2ccc(C)c(Cl)c2)S1)C(C)C (stereo not given) returned S2 tox inactive, HepG2 viability -1%, TDP1 cell CPT 3%, DT40 TDP1 no CPT inconclusive and TGFb inhibitor inconclusive.
O=C(Nc1nc(-c2ccc(F)cc2)cs1)c1cccnc1 was read as S2 tox inactive, ATXN2 expr inh -4%, HepG2 viability 3%, TDP1 cell CPT -16%, DT40 TDP1 no CPT inconclusive and TGFb inhibitor 11%.
For O=C(c1cc(Cl)cc(Cl)c1)N1CCC2CC1c1cc(N3CCCCC3)ccc12 (stereo not given) the results were S2 tox inconclusive, ATXN2 expr inh -8%, HepG2 viability -30%, TDP1 cell CPT inconclusive, DT40 TDP1 no CPT 21µM* and TGFb inhibitor 4%.
Screening O=C(Nc1ccc(F)cc1)C(c1ccnc2ccccc12)N1CCN(CC(=O)N2CCCC2)CC1 (stereo not given) returned TDP1 cell CPT 4% and DT40 TDP1 no CPT 7%.
Screening COC(=O)c1ccc(NC(=O)CC2Nc3cc(C)c(C)cc3NC2=O)cc1 (stereo not given) returned HepG2 viability -98%, TDP1 cell CPT inconclusive, DT40 TDP1 no CPT inconclusive and TGFb inhibitor inconclusive.
`COc1ccc([C@@H]2C[C@H]3[C@@H](CN2S(=O)(=O)c2ccccc2)C(=O)C[C@@H](c2cccc4ccccc24)N3S(=O)(=O)c2ccc(C)cc2)cc1` gave S2 tox inactive, ATXN2 expr inh 10%, HepG2 viability -1%, TDP1 cell CPT 11%, DT40 TDP1 no CPT 1% and TGFb inhibitor 3%.
Screening CNC(=O)c1c(NC(=O)CS(=O)(=O)c2ccccc2)sc(C)c1C returned S2 tox inactive, ATXN2 expr inh -4%, HepG2 viability -11%, TDP1 cell CPT -9%, DT40 TDP1 no CPT -28% and TGFb inhibitor -8%.
For CC(=O)c1ccc(Oc2cc(C)nc(NCc3ccccc3)n2)cc1 the results were S2 tox inconclusive, ATXN2 expr inh -27%, HepG2 viability -14%, TDP1 cell CPT 21µM*, DT40 TDP1 no CPT 21µM* and TGFb inhibitor -7%.
Screening Cc1ccccc1Cc1c(C)nc2c(-c3ccccc3)c(C)[nH]n2c1=O returned S2 tox inconclusive, ATXN2 expr inh inconclusive, HepG2 viability -43%, TDP1 cell CPT inconclusive, DT40 TDP1 no CPT 21µM* and TGFb inhibitor inconclusive.
Clc1ccccc1-c1nn2c(-c3ccncc3)nnc2s1 was read as S2 tox inactive, ATXN2 expr inh 4%, HepG2 viability -18%, TDP1 cell CPT 16µM*, DT40 TDP1 no CPT 23µM* and TGFb inhibitor -1%.
O=C(NNc1nc(-c2ccc(Cl)cc2)cs1)c1ccco1 was read as S2 tox inactive, ATXN2 expr inh 2%, HepG2 viability -13%, TDP1 cell CPT 18µM*, DT40 TDP1 no CPT 10µM* and TGFb inhibitor inconclusive.
COc1cc(F)ccc1CN1CCC(C(=O)Nc2ccc(Oc3ccccc3)nc2)CC1 was read as S2 tox inactive, ATXN2 expr inh -27%, HepG2 viability -27%, TDP1 cell CPT inconclusive, DT40 TDP1 no CPT 16µM* and TGFb inhibitor -23%.
Screening CC(C)[C@H](NC(=O)c1ccccc1F)C(=O)OCCN1C(=O)c2ccccc2C1=O returned S2 tox inactive, ATXN2 expr inh 8%, HepG2 viability 5%, TDP1 cell CPT -2%, DT40 TDP1 no CPT -1% and TGFb inhibitor -1%.
For Cc1cc(C)c2c(CN3CCN(C/C=C/c4ccccc4)CC3)cc(=O)oc2c1 the results were S2 tox inactive, ATXN2 expr inh -12%, HepG2 viability -30%, TDP1 cell CPT 29µM*, DT40 TDP1 no CPT inconclusive and TGFb inhibitor 5%.
CCCCC1(CC)COC(c2ccccc2)OC1 (stereo not given) was read as S2 tox inactive, ATXN2 expr inh 9%, HepG2 viability 9%, TDP1 cell CPT 7%, DT40 TDP1 no CPT inconclusive and TGFb inhibitor -5%.
Screening CN1CCN(C(=S)c2cn(CCOc3ccccc3F)c3ccccc23)CC1 returned S2 tox inactive, ATXN2 expr inh 18%, HepG2 viability -23%, TDP1 cell CPT inconclusive, DT40 TDP1 no CPT 18µM* and TGFb inhibitor 17%.
Screening CCN(CC)CCC(c1cc(OC)c(OC)c(OC)c1)c1c(OC)cc(OC)c2c(C)cc(=O)oc12 (stereo not given) returned S2 tox inconclusive, ATXN2 expr inh 8%, HepG2 viability -28%, TDP1 cell CPT 9.2µM*, DT40 TDP1 no CPT 23µM* and TGFb inhibitor inconclusive.
CCOc1cc(N2CCOCC2)c(OCC)cc1NC(=O)C1CCCC1 was read as S2 tox inactive, ATXN2 expr inh -4%, HepG2 viability -18%, TDP1 cell CPT inconclusive, DT40 TDP1 no CPT 29µM* and TGFb inhibitor -1%.
COc1cc2cc3c(N)c(C(=O)NCc4ccco4)sc3nc2cc1OC was read as S2 tox inactive, ATXN2 expr inh 21%, HepG2 viability 9%, TDP1 cell CPT 23µM*, DT40 TDP1 no CPT 15µM* and TGFb inhibitor 0%.
O=C(Cc1c(F)cccc1Cl)Nc1ccc(S(=O)(=O)NCC2CCCO2)cc1 (stereo not given) was read as S2 tox inconclusive, ATXN2 expr inh 7%, HepG2 viability 12%, TDP1 cell CPT -10%, DT40 TDP1 no CPT inconclusive and TGFb inhibitor -2%.

Assay outcomes deposited in PubChem by National Center for Advancing Translational Sciences (NCATS).
